# Measurements taken from PubChem BioAssay (NCATS).
# Results filed as inconclusive are left out. Entries that show only a call come without a potency. Unmarked numbers belong to inactive results. Active and inactive are the calls of the source. The call rests on the fitted dose curve; in most records, active means well fitted curve in the direction sought with a large enough effect; inconclusive means small, poorly fitted or top-dose-only effect, or another doubt; inactive means no such curve, though single readings can be large; an effect the other way counts as inactive or inconclusive.
# Legend:
# [1] = molecular target: Rap guanine nucleotide exchange factor 3 (Homo sapiens) (UniProt O95398); assay: Confirmatory qHTS for agonist of cAMP-regulated guanine nucleotide exchange factor 3 (EPAC1) (AID 1645881); conditions: EPAC1 Rap1B BODIPY-GDP exchange fluorescence; series mostly up to 154 µM;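 further: EPAC1 catalysed release of BODIPY-GDP from Rap1B seen as fluorescence loss; nearly all actives have a fitted effect of over 75% in size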
# Sequence of Rap guanine nucleotide exchange factor 3 (Homo sapiens) (O95398 whole entry, looked up): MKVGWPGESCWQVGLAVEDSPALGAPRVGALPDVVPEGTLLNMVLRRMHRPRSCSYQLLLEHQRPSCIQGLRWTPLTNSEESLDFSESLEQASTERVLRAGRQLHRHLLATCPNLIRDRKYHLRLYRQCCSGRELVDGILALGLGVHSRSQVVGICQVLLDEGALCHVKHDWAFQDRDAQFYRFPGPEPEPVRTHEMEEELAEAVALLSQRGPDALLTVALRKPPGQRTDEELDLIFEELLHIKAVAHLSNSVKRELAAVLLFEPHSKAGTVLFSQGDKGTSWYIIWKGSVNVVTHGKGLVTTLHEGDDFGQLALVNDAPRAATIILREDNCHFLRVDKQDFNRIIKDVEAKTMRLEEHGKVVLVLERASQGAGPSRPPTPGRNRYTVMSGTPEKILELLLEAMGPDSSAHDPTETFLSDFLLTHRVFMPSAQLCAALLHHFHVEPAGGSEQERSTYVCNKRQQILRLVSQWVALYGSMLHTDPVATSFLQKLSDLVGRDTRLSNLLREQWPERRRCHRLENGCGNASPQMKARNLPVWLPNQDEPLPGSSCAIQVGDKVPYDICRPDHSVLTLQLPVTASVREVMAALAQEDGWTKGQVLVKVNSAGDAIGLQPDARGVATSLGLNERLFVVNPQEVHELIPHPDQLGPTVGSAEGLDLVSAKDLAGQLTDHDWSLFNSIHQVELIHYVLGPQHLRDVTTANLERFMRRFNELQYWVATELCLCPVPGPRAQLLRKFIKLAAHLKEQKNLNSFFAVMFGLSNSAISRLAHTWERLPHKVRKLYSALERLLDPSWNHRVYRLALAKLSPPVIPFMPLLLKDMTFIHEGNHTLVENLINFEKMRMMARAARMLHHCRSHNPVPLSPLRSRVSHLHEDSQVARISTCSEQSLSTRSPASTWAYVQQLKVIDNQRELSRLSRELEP
# [2] = molecular target: Rap guanine nucleotide exchange factor 4 (Homo sapiens) (UniProt Q8WZA2); assay: Confirmatory qHTS for antagonist of cAMP-regulated guanine nucleotide exchange factor 4 (EPAC2) (AID 1645885); conditions: EPAC2 Rap1B-BODIPY-GDP exchange fluorescence, biochemical; series mostly up to 12.7 µM; further: nearly all actives have a fitted effect of over 25% in size; further: potency means the concentration at half of the fitted maximal effect
# Sequence of Rap guanine nucleotide exchange factor 4 (Homo sapiens) (Q8WZA2 whole entry, looked up): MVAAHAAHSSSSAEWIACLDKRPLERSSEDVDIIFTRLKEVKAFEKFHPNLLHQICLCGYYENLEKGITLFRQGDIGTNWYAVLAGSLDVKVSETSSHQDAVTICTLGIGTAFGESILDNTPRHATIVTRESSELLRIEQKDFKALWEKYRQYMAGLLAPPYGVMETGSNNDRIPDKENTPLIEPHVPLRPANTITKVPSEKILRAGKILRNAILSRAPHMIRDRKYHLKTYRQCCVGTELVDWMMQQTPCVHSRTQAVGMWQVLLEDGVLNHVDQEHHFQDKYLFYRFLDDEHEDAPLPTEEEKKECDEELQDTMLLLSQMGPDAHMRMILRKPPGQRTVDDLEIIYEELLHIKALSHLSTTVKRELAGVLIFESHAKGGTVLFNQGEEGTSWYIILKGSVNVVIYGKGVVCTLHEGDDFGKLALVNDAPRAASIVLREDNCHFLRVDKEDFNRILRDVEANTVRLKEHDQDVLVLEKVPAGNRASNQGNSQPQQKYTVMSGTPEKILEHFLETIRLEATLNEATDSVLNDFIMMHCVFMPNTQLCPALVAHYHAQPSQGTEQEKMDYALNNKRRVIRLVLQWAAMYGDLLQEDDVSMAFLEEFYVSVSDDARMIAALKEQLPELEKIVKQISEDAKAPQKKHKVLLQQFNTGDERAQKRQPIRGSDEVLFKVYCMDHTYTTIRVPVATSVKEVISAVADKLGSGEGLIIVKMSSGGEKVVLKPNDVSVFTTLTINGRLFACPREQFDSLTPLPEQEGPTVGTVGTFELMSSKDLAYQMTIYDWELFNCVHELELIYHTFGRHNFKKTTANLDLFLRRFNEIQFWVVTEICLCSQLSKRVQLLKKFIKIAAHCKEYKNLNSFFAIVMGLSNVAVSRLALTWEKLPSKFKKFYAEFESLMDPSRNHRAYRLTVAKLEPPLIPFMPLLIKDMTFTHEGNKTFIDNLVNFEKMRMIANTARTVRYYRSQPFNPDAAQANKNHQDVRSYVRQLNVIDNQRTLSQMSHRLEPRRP
# [3] = molecular target: Rap guanine nucleotide exchange factor 3 (Homo sapiens) (UniProt O95398); assay: Counterscreen qHTS for antagonist of cAMP-regulated guanine nucleotide exchange factor 3 (EPAC1) (AID 1645888); conditions: Rap1B-BODIPY-GDP nucleotide exchange, fluorescence; series mostly up to 154 µM;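 further: fluorescence loss as bound BODIPY-GDP is released from Rap1B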
# Method in brief: (§1)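 Rap1B–BODIPY-GDP (250 nM) with 50 uM GDP; compounds pin-transferred to 9.74 nM–152 uM final (activator) or from 7.32 nM upwards (inhibitor). Fluorescence Ex/Em 480/540 nm read at 5 and 30 min, then after adding cAMP or buffer, at room temperature.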
# [4] = molecular target: Rap guanine nucleotide exchange factor 3 (Homo sapiens) (UniProt O95398); assay: Counterscreen qHTS for agonist of cAMP-regulated guanine nucleotide exchange factor 3 (EPAC1) (AID 1645889); conditions: EPAC1 Rap1B-BODIPY-GDP exchange, fluorescence; series mostly up to 154 µM; further: nearly all actives have a fitted effect of over 40% in size
# Method in brief: as §1
# [5] = molecular target: Rap guanine nucleotide exchange factor 4 (Homo sapiens) (UniProt Q8WZA2); assay: Confirmatory qHTS for agonist of cAMP-regulated guanine nucleotide exchange factor 4 (EPAC2) (AID 1645884); conditions: EPAC2 GEF activity, Rap1B-BODIPY-GDP fluorescence; series mostly up to 154 µM;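 further: nucleotide exchange releases bodipy-GDP from Rap1 and this lowers its fluorescence; nearly all actives have a fitted effect of over 65% in size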; further: potency means the concentration at half of the fitted maximal effect
smiles,measurement,setting,value
CC(C)C(NC(=O)C1CC(=O)N(Cc2ccccc2)C1)c1nc2ccccc2[nH]1 (stereo not given),Potency,[1],inactive
same,Potency,[2],inactive
same,Potency,[3],inactive
CCCN1C(=O)c2[nH]nc(-c3ccc(F)cc3)c2C1c1ccc(O)c(OCC)c1 (stereo not given),Potency,[1],inactive
same,Potency,[2],inactive
same,Potency,[3],inactive
same,Potency,[4],inactive
Cc1cc(C)c2c(CN3CCCC3)cc(=O)oc2c1,Potency,[1],inactive
same,Potency,[2],inactive
same,Potency,[3],inactive
Nc1nc(CSc2ccc(Cl)cc2)nc(N2CCCCC2)n1,Potency,[1],inactive
same,Potency,[2],inactive
same,Potency,[3],inactive
Cc1cc(N(CCO)Cc2ccccc2)n2nc(-c3ccc(C(C)(C)C)cc3)nc2n1,Potency,[1],inactive
same,Potency,[2],inactive
same,Potency,[3],inactive
same,Potency,[4],inactive
O=C(Nc1cccc(S(=O)(=O)NCc2ccco2)c1)c1cc(-c2ccccc2)nc2ccccc12,Potency,[1],inactive
same,Potency,[2],inactive
same,Potency,[3],inactive
O=C1OC(Cc2ccccc2)(c2ccccc2)c2ccccc21 (stereo not given),Potency,[1],inactive
same,Potency,[2],inactive
same,Potency,[3],inactive
same,Potency,[4],inactive
Cc1ccc(-c2nc3ccc(C)cn3c2Cc2cccc(F)c2)cc1,Potency,[1],inactive
same,Potency,[2],inactive
same,Potency,[3],inactive
CCOC(=O)Nc1cc2c(c(N)n1)N=C(c1ccccc1)CN2,Potency,[1],inactive
same,Potency,[2],inactive
same,Potency,[3],inactive
CCC(=O)N(CCC(Cc1ccccc1)c1ccco1)Cc1ccco1 (stereo not given),Potency,[1],inactive
same,Potency,[3],inactive
same,Potency,[4],inactive
COc1ccc(NC(=O)c2cc(-c3cc(Cl)ccc3C)n[nH]2)cn1,Potency,[1],inactive
same,Potency,[3],inactive
COC(=O)c1ccc2nc(-c3cccc(Cl)c3)c(Cc3ccccc3)n2c1,Potency,[1],inactive
same,"activity change, negative = inhibition",[3],-21.2% [at 30.8 µM]
same,activation,[4],15.5% [at 30.8 µM]
COc1ccccc1C1CC(=O)Oc2cc(C)c(Br)c(C)c21 (stereo not given),Potency,[1],inactive
same,Potency,[3],inactive
COc1ccc(C2CC(=O)Oc3cc(OC)c(OC)c(OC)c32)cc1 (stereo not given),Potency,[1],inactive
same,"activity change, negative = inhibition",[3],-24.9% [at 30.8 µM]
same,activation,[4],20% [at 30.8 µM]
N#Cc1c(N)c(C#N)c(-c2ccc(O)cc2)c2c1CCCC2,Potency,[1],inactive
same,Potency,[3],inactive
CC(=O)Nc1ccc(S(=O)(=O)N2CCN(c3cc(C)ccc3C)CC2)cc1,Potency,[1],inactive
same,Potency,[3],inactive
COc1ccc(C=C(C(C)=O)C(=O)c2ccccc2)cc1,Potency,[1],inactive
same,Potency,[3],inactive
CCOC(=O)C1=C(C)N(C)C(C)=C(C(=O)OCC)C1c1ccc(Cl)cc1,Potency,[1],inactive
same,Potency,[3],inactive
same,Potency,[4],inactive
CN(Nc1cccc(Cl)c1)c1cccc(Cl)c1,Potency,[1],inactive
same,Potency,[3],inactive
COC(=O)c1ccc2nc(-c3cccc(Br)c3)c(Cc3ccccc3)n2c1,Potency,[1],inactive
same,Potency,[3],inactive
CCOC(=O)C1=C(c2ccccc2)c2ccccc2OC1C(=O)OCC (stereo not given),Potency,[1],inactive
same,"activity change, negative = inhibition",[3],-22.2% [at 30.8 µM]
same,activation,[4],24.5% [at 30.8 µM]
Clc1ccc(CSc2nnc(-c3ccccn3)n2Cc2ccco2)cc1Cl,Potency,[1],inactive
same,Potency,[3],inactive
O=C1Nc2ccccc2/C1=N\N=C\c1ccc(O)c(O)c1,Potency,[1],inactive
same,Potency,[3],inactive
COC(=O)C1=CN(c2c(C)cc(C)cc2C)C(N)=C(C#N)C1c1ccccc1 (stereo not given),Potency,[1],inactive
same,Potency,[3],inactive
COc1ccc(C(=O)c2oc3ccc(OC)cc3c2N)cc1,Potency,[1],inactive
same,Potency,[3],inactive
same,Potency,[4],inactive
COC(=O)CN(c1nc(C)c(Br)c(OC)n1)S(=O)(=O)c1ccccc1,Potency,[1],inactive
same,Potency,[3],inactive
CCC(=O)N(CCC(c1ccc(C)cc1)c1ccco1)Cc1ccco1 (stereo not given),Potency,[1],inactive
same,"activity change, negative = inhibition",[3],-11.4% [at 30.8 µM]
same,activation,[4],19.5% [at 30.8 µM]
CN(CC(=O)Nc1cccc(F)c1)C(=O)/C=C/c1cc(Br)ccc1OC(F)F,Potency,[1],inactive
same,Potency,[3],inactive
CSc1nc(N)c(C(=O)N(c2ccccc2)c2ccccc2)s1,Potency,[1],inactive
same,"activity change, negative = inhibition",[3],-10.5% [at 30.8 µM]
same,activation,[4],22.8% [at 30.8 µM]
Cc1ccc(S(=O)(=O)CC(=O)c2cc3cccc(C)c3oc2=O)cc1,Potency,[1],inactive
same,Potency,[3],inactive
same,Potency,[4],inactive
O=C(/C=C/c1ccco1)Oc1cc(Br)cc(/C=N/NC(=O)c2ccccc2O)c1,Potency,[1],inactive
same,Potency,[3],inactive
Cc1ccc2sc(N(CCCN(C)C)C(=O)c3nc4ccccc4s3)nc2c1C,Potency,[1],inactive
same,Potency,[3],inactive
COc1ccc(C(=O)/C=C/c2ccccc2)c(OC)c1,Potency,[1],inactive
same,Potency,[3],inactive
O=C(Nc1ccc(F)cc1)c1cccc(N2C(=O)C3C4C=CC(C5CC45)C3C2=O)c1 (stereo not given),Potency,[1],inactive
same,Potency,[3],inactive
CCCC(C(=O)Nc1ccc(S(=O)(=O)Nc2nccs2)cc1)c1ccccc1 (stereo not given),Potency,[1],inactive
same,"activity change, negative = inhibition",[3],-24.2% [at 30.8 µM]
same,activation,[4],8.61% [at 30.8 µM]
COC(=O)c1ccc2nc(C3CCCCC3)c(Cc3ccccc3C(F)(F)F)n2c1,Potency,[1],inactive
same,Potency,[3],inactive
same,Potency,[4],inactive
Cc1ccc2nc(-c3ccccc3)c(Cc3cccc(Cl)c3)n2c1,Potency,[1],inactive
same,Potency,[3],inactive
Cc1ccc2c(c1)OC(=O)CC2c1ccccc1 (stereo not given),Potency,[1],inactive
same,Potency,[3],inactive
Cc1nc([N+](=O)[O-])c(Br)n1Cc1ccc(Cl)c(Cl)c1,Potency,[1],inactive
same,Potency,[3],inactive
O=C(O)c1cccc(Cn2c(Cl)c(/C=N/NC(=O)c3cc4ccccc4cc3O)sc2=O)c1,Potency,[1],inactive
same,Potency,[3],inactive
O=C1N(c2ccc(Cl)cc2)C(c2ccccc2)N2CCCN12 (stereo not given),Potency,[1],inactive
same,Potency,[3],inactive
CC(=O)NC(c1cccc(F)c1)c1nc(/C=C/c2ccccc2)cs1 (stereo not given),Potency,[1],inactive
same,Potency,[3],inactive
Cc1cccc(Oc2ccccc2NC(=O)C2=COCCO2)c1,Potency,[1],inactive
same,Potency,[3],inactive
COc1ccc(C(=O)Oc2ccc(/C=N/Nc3ccc(Cl)c(C(=O)O)c3)cc2OC)cc1,Potency,[1],inactive
same,Potency,[3],inactive
C/C(=N\N(Cc1ccccc1)c1ccccc1)c1cccnc1,Potency,[1],inactive
same,Potency,[3],inactive
CCc1nnc(NS(=O)(=O)c2ccc(NC(=O)C(c3ccccc3)c3ccccc3)cc2)s1,Potency,[1],inactive
same,Potency,[3],inactive
Cn1ccc2c(-c3ccc(C(C)(C)C)cc3)cc3c(c21)C1CCC3O1 (stereo not given),Potency,[1],inactive
same,Potency,[3],inactive
same,Potency,[4],inactive
S=C(Nc1ccc2nsnc2c1)N1CCCCC1,Potency,[1],inactive
same,Potency,[3],inactive
CCC(=O)N1N=C(c2cccs2)CC1c1ccc(C)cc1 (stereo not given),Potency,[1],inactive
same,Potency,[3],inactive
same,Potency,[4],inactive
CCC(=O)N(CCC(c1ccco1)C(C)C)Cc1ccccc1 (stereo not given),Potency,[1],inactive
same,Potency,[4],inactive
Cc1nc2ccccc2c(C)c1C(=O)c1ccccc1,Potency,[1],inactive
same,activation,[4],-2.6% [at 30.8 µM]
COc1ccc(S(=O)(=O)Nc2ccc(F)cc2)c(C)c1C,Potency,[5],inactive
same,Potency,[2],5.36 µM (active)
same,Potency,[3],inactive
Nc1nc(N)c2c(ccc3c2ccn3Cc2cccc([N+](=O)[O-])c2)n1,Potency,[5],100 µM (active)
COC(=O)c1ccc2nc(-c3ccco3)c(Cc3cccc(F)c3)n2c1,Potency,[1],inactive
same,Potency,[3],inactive
same,Potency,[4],inactive
CC(=O)N(CCC(Cc1ccccc1)c1ccco1)Cc1ccco1 (stereo not given),Potency,[1],inactive
same,"activity change, negative = inhibition",[3],-6.33% [at 30.8 µM]
same,activation,[4],32.1% [at 30.8 µM]
O=C(Nc1cccc(C(F)(F)F)c1)C1Cc2c(-c3ccccc3)ccnc2O1 (stereo not given),activation,[5],"3.96% [at 17.1 µM, percent relative to cAMP agonist control]"
same,Potency,[2],inactive
same,"activity change, negative = inhibition",[3],-3.59% [at 30.8 µM]
